Assay [1] can be described thus: Confirmatory screen GU Rhodamine qHTS for Zika virus inhibitors qHTS (AID 1347157).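 Note: plate controls were no-inhibitor wells for no effect and no-enzyme wells for full effect; nearly all actives have a fitted effect of over 70% in size.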 The gist of the method:
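Percent inhibition came from the 15-min rise in Rhodamine110 fluorescence (1.5 microM substrate, ~15% conversion), normalized to no-inhibitor and no-enzyme wells and Hill-fitted. Unlinked protease, 25 nM, pH 8.0 Tris buffer; compounds up to 114 microM, 15-min preincubation.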
In general terms: In qHTS, concentration-response curves come from the screen itself.

Assay [2] is described as follows: Confirmatory screen NINDS Rhodamine qHTS for Zika virus inhibitors (AID 1347161).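 For activity change, negative = inhibition: purified Zika NS2B-NS3 protease with linked NS2B cofactor domain and Rhodamine110 peptide substrate; series mostly up to about 110 µM; plate controls were no-inhibitor control for no effect and no-enzyme control for full effect.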 Note: nearly all actives have a fitted effect of over 60% in size. Note: potency is the fitted concentration of half-maximal effect. In a few lines: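 Single-chain NS2B-NS3 protease, 25 nM, pH 8.0; compounds preincubated 15 min. Activity: Rhodamine110 release from 1.5 microM substrate over 15 min, room temperature, data fitted to 4-parameter Hill.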
A short description of assay [3]: Tertiary RLuc qRT-PCR qHTS assay for Zika virus inhibitors (AID 1347169). Note: top concentration of the series differs between compounds; % is set by controls: 0 for no effect and ±100 for the full control effect; nearly all actives have a fitted effect of over 55% in size. The gist of the method: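 Orthogonal cell-based readout: luminescence measured 1-1.5 hrs after adding live-cell Renilla substrate to Vero cells that had been infected with ZIKV-RLuc (MOI 1-2) post-compound, incubated 48-72 hrs at 37 degrees C.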
The nature of assay [4]: ZIKV-mCherry secondary qHTS for Zika virus inhibitors (AID 1347158). Note: top concentration of the series differs between compounds. In a few lines: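 Vero cells, 5,000/well, plated overnight at 37 °C, then compound added and infected with recombinant ZIKV-mCherry at MOI 1 for 48-72 h. PFA-fixed, Hoechst nuclear stain, high-content imaging; cells with mCherry intensity above 450 RFU scored infected, reported as percent infection.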
Assay [5] has as its system Zika virus NS2B-NS3 protease (linked). Briefly: 384 well plate NINDS AMC confirmatory qHTS for Zika virus inhibitors (AID 1347163). Note: potency is the fitted concentration of half-maximal effect; nearly all actives have a fitted effect of over 50% in size. The gist of the method: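 Linked protease 5/30/60 nM final; cpds up to 1 mM final, ~15 min preinc. Substrate Ac-VKTGKR-AMC 30 microM final. RT, dark, 25 min; FI ex 355/em 460; normalized to no-enzyme/no-inhibitor ctrls.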
In assay [6] the target is Rap guanine nucleotide exchange factor 3 (Homo sapiens) (UniProt O95398). Briefly: Confirmatory qHTS for antagonist of cAMP-regulated guanine nucleotide exchange factor 3 (EPAC1) (AID 1645880).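 Note: plate controls were DMSO only for no effect and full effect of the ATA control for full effect; nearly all actives have a fitted effect of over 55% in size.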 In a few lines: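 Nucleotide exchange uses 100 nM EPAC1, 250 nM RAP1B-BODIPY-GDP and 50 uM GDP, with compounds in a concentration-titration series. After 5 min at room temperature, fluorescence (480 nm ex/540 nm em) is read every 5 min for 30 min. Data are normalized to control ATA and DMSO.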
Rap guanine nucleotide exchange factor 3 (Homo sapiens), sequence (O95398 whole entry, looked up): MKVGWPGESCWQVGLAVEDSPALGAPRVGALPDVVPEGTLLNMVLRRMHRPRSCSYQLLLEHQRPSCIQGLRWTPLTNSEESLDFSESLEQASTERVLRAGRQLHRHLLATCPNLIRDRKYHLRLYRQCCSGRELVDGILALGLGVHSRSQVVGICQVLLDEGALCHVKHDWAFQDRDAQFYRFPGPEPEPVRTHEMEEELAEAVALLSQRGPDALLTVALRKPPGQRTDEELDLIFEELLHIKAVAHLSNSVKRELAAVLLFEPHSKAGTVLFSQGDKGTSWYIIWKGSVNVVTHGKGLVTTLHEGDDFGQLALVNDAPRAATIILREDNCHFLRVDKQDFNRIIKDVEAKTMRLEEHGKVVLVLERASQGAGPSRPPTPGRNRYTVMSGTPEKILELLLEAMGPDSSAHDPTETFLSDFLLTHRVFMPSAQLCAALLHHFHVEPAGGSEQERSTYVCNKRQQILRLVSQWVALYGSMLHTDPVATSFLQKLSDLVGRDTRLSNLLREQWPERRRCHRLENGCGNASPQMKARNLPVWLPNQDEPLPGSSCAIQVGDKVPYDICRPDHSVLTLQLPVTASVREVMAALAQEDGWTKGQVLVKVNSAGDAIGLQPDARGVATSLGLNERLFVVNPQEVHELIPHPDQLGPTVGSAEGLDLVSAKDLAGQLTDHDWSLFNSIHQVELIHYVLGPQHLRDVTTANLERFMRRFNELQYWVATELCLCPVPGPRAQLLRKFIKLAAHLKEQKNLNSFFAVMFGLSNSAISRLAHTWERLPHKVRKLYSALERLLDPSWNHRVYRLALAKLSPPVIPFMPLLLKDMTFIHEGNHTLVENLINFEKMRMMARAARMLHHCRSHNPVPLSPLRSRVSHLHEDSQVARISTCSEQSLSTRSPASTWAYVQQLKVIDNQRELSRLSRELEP

Assay [7] has the same target. Briefly: Confirmatory qHTS for agonist of cAMP-regulated guanine nucleotide exchange factor 3 (EPAC1) (AID 1645881).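 Note: EPAC1 catalysed release of BODIPY-GDP from Rap1B seen as fluorescence loss; 100% = effect of cAMP agonist control; nearly all actives have a fitted effect of over 75% in size.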
Assay [8] deals with Rap guanine nucleotide exchange factor 4 (Homo sapiens) (UniProt Q8WZA2). Briefly: Confirmatory qHTS for antagonist of cAMP-regulated guanine nucleotide exchange factor 4 (EPAC2) (AID 1645885). Note: % is set by controls: 0 for no effect and ±100 for the full control effect; nearly all actives have a fitted effect of over 25% in size.
Rap guanine nucleotide exchange factor 4 (Homo sapiens), sequence (Q8WZA2 whole entry, looked up): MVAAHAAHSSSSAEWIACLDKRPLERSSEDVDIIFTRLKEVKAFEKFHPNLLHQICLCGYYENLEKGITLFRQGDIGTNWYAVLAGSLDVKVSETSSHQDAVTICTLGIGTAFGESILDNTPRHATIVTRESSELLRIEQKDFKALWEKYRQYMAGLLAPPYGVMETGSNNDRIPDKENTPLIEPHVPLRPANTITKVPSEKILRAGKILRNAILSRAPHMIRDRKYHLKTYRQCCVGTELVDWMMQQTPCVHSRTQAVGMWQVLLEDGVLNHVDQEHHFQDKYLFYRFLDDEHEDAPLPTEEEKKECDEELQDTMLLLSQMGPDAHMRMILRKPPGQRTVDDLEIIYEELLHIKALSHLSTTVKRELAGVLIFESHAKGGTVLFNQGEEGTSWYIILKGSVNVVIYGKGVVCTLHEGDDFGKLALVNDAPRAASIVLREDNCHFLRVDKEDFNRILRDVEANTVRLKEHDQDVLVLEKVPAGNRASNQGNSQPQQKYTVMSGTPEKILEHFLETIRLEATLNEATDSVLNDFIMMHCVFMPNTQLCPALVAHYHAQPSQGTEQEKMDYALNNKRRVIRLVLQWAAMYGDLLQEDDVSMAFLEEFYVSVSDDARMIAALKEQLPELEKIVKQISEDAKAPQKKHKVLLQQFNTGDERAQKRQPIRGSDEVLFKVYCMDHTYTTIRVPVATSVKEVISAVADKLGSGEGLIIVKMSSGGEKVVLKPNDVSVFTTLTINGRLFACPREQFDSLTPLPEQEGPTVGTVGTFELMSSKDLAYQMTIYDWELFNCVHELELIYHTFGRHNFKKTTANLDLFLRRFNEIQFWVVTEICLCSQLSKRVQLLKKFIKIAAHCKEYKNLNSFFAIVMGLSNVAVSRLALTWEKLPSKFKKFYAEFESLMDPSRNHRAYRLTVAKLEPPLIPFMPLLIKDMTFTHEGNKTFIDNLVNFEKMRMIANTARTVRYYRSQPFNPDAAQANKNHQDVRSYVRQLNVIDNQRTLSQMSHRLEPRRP
For assay [9], the target named is Rap guanine nucleotide exchange factor 3 (Homo sapiens) (UniProt O95398). Briefly: Counterscreen qHTS for antagonist of cAMP-regulated guanine nucleotide exchange factor 3 (EPAC1) (AID 1645888).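 Note: fluorescence loss as bound BODIPY-GDP is released from Rap1B; % of control where 0% means no effect.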 The gist of the method:
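Rap1B-BODIPY-GDP 250 nM + GDP 50 uM; cpds 7-pt, final 9.74 nM–152 uM (activator mode) or from 7.32 nM upwards (inhibitor mode); RT; FI 480/540 nm at 5 and 30 min, then ± cAMP, reread.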
On the technique in general: A counterscreen serves to expose hits that act by an unwanted route or on another target.

Assay [10] addresses Cytochrome P450 3A4 (Homo sapiens) (UniProt P08684). Briefly: qHTS Assay for Inhibitors and Substrates of Cytochrome P450 3A4 (AID 884). Note: series mostly up to about 57 µM; % is set by controls: 0 for no effect and ±100 for the full control effect; nearly all actives have a fitted effect of over 50% in size. In a few lines: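 20 nM human CYP3A4 with 25 uM Luciferin-PPXE (at KM) in 200 mM KPO4, preincubated 10 min with compound; NADPH regeneration started a 60 min RT reaction. Luciferin detected by luminescence, normalized to 57 uM ketoconazole as full inhibition.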

Assay [11] is described as follows: Confirmation and Secondary Assay for Modulators of Hemoglobin Beta Chain Splicing at IVS2 654 locus (AID 910).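 Note: HeLa cells stably carrying EGFP split by mutant beta-globin IVS2-654 intron; per-well total GFP intensity by laser scanning cytometry after 2-day treatment; % of control where 0% means no effect.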 In a few lines:
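Readout: per-well total peak green fluorescence (488 nm ex, 500–520 nm em) from objects 5–250 µm, reflecting correct splicing of an EGFP-654 reporter. Compounds were applied for 2 days at 37 °C to overnight-plated HeLa EGFP-654 cells; controls were DMSO and 500 nM IVS2-654 PNA.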

A short description of assay [12]: Confirmation and Secondary Assay for Modulators of Hemoglobin Beta Chain Splicing at IVS2 705 locus (AID 930).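 Note: HeLa cells stably expressing the EGFP-705 splicing reporter; GFP fluorescence per well restored by corrected splicing of the IVS2-705 intron in EGFP; series mostly up to about 46 µM; % of control where 0% means no effect.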 In a few lines: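 HeLa EGFP-705 reporter; 500 cells/well, o/n 37C 5% CO2; cpd 2 d; 488 ex/500-520 em laser scan; total peak GFP intensity/well. Ref: 500 nM […] antisense PNA.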
Assay [13] addresses Ubiquitin carboxyl-terminal hydrolase 1 (Homo sapiens) (UniProt O94782). Briefly: Inhibitors of USP1/UAF1: Pilot qHTS (AID 504865).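 Note: rhodamine fluorescence freed from ubiquitin-rhodamine substrate followed over time; top concentration of the series differs between compounds; % is set by controls: 0 for no effect and ±100 for the full control effect; nearly all actives have a fitted effect of over 35% in size.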 The gist of the method:
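Deubiquitinase activity followed as kinetic rhodamine fluorescence release from 150 nM Ub-Rho. 1 nM USP1/UAF1 with compound, after 15 min room-temperature preincubation, in HEPES pH 7.8 buffer containing TCEP, EDTA, BSA and Tween-20.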

The subject of assay [14] is Zika virus NS2B-NS3 protease (linked construct). Briefly: 384 well plate NINDS Rhodamine confirmatory qHTS for Zika virus inhibitors (AID 1347164).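 For activity change, negative = inhibition: top concentration of the series differs between compounds; plate controls were no-inhibitor control for no effect and no-enzyme control for full effect.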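 Note: fluorescence from protease cleavage of Ac-LKRR-rhodamine 110 substrate; nearly all actives have a fitted effect of over 65% in size.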 Note: potency is the fitted concentration of half-maximal effect. In a few lines: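 Fluorescence at 485/538 nm was measured 25 minutes after adding 10 microM Ac-LKRR-Rd substrate, in the dark at room temperature. The protease (5, 30 or 60 nM final) had been preincubated ~15 minutes with compound; aprotinin as control.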

The structures appear in SMILES notation. A number with no mark means an inactive call. Inconclusive results are not listed. Activity calls are given as the source filed them. Calls come from the whole dose curve; as a rule, active = well fitted curve in the direction sought with a large enough effect; inconclusive = small, poorly fitted or top-dose-only effect, or another doubt; inactive = no such curve, though single readings can be large; an effect the other way counts as inactive or inconclusive.

Ubiquitin carboxyl-terminal hydrolase 1 (Homo sapiens), sequence (O94782 whole entry, looked up): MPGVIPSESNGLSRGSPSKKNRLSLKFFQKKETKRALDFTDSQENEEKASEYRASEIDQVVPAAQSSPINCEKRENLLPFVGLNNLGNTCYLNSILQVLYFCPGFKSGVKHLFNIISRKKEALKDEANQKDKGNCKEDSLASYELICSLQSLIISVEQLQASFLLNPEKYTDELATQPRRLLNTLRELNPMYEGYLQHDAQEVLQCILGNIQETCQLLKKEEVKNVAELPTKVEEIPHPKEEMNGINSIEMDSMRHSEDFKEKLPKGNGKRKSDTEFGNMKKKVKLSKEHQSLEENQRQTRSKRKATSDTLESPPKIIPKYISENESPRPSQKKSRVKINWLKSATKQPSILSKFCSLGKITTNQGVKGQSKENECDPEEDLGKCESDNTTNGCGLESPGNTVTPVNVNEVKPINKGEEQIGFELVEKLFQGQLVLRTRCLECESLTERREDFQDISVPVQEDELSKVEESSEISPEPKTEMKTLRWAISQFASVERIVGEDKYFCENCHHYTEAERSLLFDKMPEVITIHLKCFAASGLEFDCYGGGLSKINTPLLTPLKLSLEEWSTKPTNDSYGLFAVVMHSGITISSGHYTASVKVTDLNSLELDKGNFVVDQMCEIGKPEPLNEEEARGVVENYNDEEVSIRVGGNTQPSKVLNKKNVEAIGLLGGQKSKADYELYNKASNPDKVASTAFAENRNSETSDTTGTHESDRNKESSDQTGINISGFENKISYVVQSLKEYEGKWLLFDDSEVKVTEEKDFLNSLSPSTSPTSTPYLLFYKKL
Cytochrome P450 3A4 (Homo sapiens), sequence (P08684 whole entry, looked up): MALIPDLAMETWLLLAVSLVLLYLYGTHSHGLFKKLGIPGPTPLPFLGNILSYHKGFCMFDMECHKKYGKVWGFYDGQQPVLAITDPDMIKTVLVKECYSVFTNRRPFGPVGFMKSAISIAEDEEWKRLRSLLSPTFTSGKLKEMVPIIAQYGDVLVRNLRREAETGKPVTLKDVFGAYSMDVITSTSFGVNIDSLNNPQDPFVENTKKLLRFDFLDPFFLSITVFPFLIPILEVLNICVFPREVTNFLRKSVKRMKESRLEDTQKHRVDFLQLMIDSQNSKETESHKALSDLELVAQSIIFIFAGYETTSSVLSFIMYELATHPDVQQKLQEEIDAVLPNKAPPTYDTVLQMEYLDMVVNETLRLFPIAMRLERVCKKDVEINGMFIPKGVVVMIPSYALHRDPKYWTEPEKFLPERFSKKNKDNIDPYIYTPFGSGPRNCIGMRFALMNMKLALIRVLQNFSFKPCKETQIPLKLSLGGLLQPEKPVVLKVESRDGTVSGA

Take `CCOC(=O)c1ccc(NC(=O)c2nc(SCc3ccc(F)cc3)ncc2Cl)cc1`: the Potency entry in [1], in assay [2] and in assay [3] was “inactive” each time.

Consider `O=C(Nc1cccc(C(=O)OCc2cc(=O)n3nc(C4CC4)sc3n2)c1)c1ccc(F)cc1`, for which the Potency entry in assay [4] and in [3] was “inactive” throughout. Moreover, the Potency in assay [2] was 31.6 µM (active); in assay [5], 89.1 µM (active).

As for `O=C(Nc1ccccc1C(=O)OCc1cc(=O)n2c3c(sc2n1)CCCC3)c1cccc(Cl)c1`, the Potency result in assay [1] and in assay [3] was “inactive” throughout.

Turning to `O=C(Nc1ccccc1C(=O)OCc1cc(=O)n2c3c(sc2n1)CCCC3)c1ccc(F)cc1`, the Potency entry in assay [1], in assay [3] and in assay [6] was “inactive” in each case. Also, the compound was classed as inactive in [7] and in assay [9]. In addition, the activity change, negative = inhibition in [8] was -5.61% [at 12.7 µM].

Take `O=C(Nc1ccccc1C(=O)OCc1cc(=O)n2nc(C3CC3)sc2n1)c1ccc(Cl)cc1`: the Potency entry in assay [1], in assay [2] and in assay [3] was “inactive” each time.

Take `O=C(O)c1nc2cc(Cl)c(Cl)cc2[nH]c1=O`: the Potency entry in assay [10], in [13], in assay [1], in [2] and in [3] was “inactive” in each case. For the same compound, the call in [11] and in assay [12] was inactive.

`CC(C)c1ccc(Nc2sc(C(=O)c3ccccc3)c(N)c2S(=O)(=O)c2ccccc2)cc1`: the Potency entry in assay [1], in assay [2] and in [3] was “inactive” throughout.

`O=C(Nc1cccc(C(=O)OCc2cc(=O)n3c4c(sc3n2)CCCC4)c1)c1cccc(Cl)c1`: the Potency result in [1] and in [3] was “inactive” in each case.

As for `Cc1ccc(S(=O)(=O)Nc2cc(SCC(=O)O)c(O)c3ccccc23)cc1[N+](=O)[O-]`, in assay [4], the Potency result is “inactive”. The Potency in assay [2] is 6.98 µM (active); in [5], 31.6 µM (active). In addition, the activity change, negative = inhibition in assay [14] was -280% [at 100 µM].

`O=C(Nc1ccccc1C(=O)OCc1cc(=O)n2nc(C3CC3)sc2n1)c1cccc(Cl)c1`: the Potency entry in assay [1], in assay [2] and in assay [3] was “inactive” each time.

For `CCOC(=O)c1ccc(CN(Cc2ccc(F)cc2)S(=O)(=O)c2ccc(F)c(C(=O)Nc3ccccc3C(F)(F)F)c2)cc1`, the Potency entry in [1], in assay [2] and in assay [3] was “inactive” in each case.

Consider `O=C(Nc1ccc(-c2nc3ccccc3s2)c(O)c1)c1ccc(Br)cc1`, for which the Potency result in assay [1], in assay [2] and in [3] was “inactive” in each case.

As for `CC(Oc1ccccc1)C(=O)Nc1ccc(C(=O)OCc2cc(=O)n3nc(C(C)C)sc3n2)cc1` (centres undefined), the Potency result in assay [1], in assay [2] and in [3] was “inactive” each time.

As for `CN(C)c1cc(CNCC(C)(C)C)c(O)c2c1C[C@H]1C[C@H]3[C@H](N(C)C)C(=O)C(C(N)=O)=C(O)[C@@]3(O)C(=O)C1=C2O`, the Potency result in [4] and in assay [2] was “inactive” in each case. The Potency in [14] was 158 µM (active).
